Bioassay records (PubChem BioAssay)
CYP2C19 inh = blockers of cytochrome P450 2C19 activity – biochemical, luminescence, ADME assay, primary screen. CYP2C19 Supersomes, luciferin-H EGE luminescence, 30 min. inhibition, % at 5 µM. 96,000 compounds, 21% hits;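 active = CYP2C19 inhibition above a set limit at 5 µM in the primary screen, cut at about 50% in these data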
CYP2C9 activ = human CYP2C9 activators, primary screen, biochemical, luminescence | Cytochrome P450 2C9 (Homo sapiens), P11712 | recombinant CYP2C9, luciferin-H conversion; stronger effect = higher value; factor 1 = untreated enzyme, 0 = blocked | activation factor at 5 µM | 96,000 compounds, 1.4% hits;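 active = activation factor of 2 or more for CYP2C9 at a 5 µM dose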
Target sequence (P11712 whole entry, looked up): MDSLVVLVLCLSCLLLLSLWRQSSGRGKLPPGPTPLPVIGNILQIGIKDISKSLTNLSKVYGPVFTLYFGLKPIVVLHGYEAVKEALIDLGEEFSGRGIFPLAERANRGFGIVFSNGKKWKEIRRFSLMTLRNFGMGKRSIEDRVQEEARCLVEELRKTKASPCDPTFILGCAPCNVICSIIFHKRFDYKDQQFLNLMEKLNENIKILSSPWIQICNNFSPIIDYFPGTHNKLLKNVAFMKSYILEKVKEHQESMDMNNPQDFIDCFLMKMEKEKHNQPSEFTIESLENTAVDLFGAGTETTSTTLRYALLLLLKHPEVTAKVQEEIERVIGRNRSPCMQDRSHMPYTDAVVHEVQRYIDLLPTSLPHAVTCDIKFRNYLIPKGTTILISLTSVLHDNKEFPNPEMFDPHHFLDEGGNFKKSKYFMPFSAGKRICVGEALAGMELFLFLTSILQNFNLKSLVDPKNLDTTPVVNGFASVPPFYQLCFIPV
CYP2C9 inh = blockers of cytochrome P450 2C9 activity – biochemical, luminescence, ADME assay, primary screen; P11712; CYP2C9 Supersomes, luciferin-H conversion; inhibition, % at 5 µM; 96,000 compounds, 20% hits; AID 777, 2007;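 active = blocking of liver enzyme CYP2C9 beyond about 50% at 5 µM, limit read from the data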
Cav32 inh = Cav3.2 calcium influx blockers – cell-based, Fluo-4 calcium fluorescence, FDSS, MLSMR library, primary screen. Voltage-dependent T-type calcium channel subunit alpha-1H (Homo sapiens), O95180. Cav3.2-expressing cells; stronger effect = lower value. B-score at 10 µM. 100,000 compounds, 4% hits;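 active = single-dose well whose peak fluorescence ratio is a statistical outlier from its plate by either plate-standardised score or position-corrected B-score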
CYP2C19 activ = human CYP2C19 activators, primary screen, biochemical, luminescence | recombinant CYP2C19, luciferin-H EGE luminescence; stronger effect = higher value; 0 = fully inhibited enzyme, 1 = untreated enzyme | Cytochrome P450 2C19 (Homo sapiens), P33261 | activation factor at 5 µM | AID 1025, 2008 | 96,000 tested, under 10 active;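 active = activation factor of at least 2 at 5 µM in the primary screen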
A number is an active result; 0 = inactive; - = not tested or not shown. Shown are actives, neighbours in structure and some others; about 27% of the full set was active somewhere.

SMILES | CYP2C19 inh | CYP2C9 activ | CYP2C9 inh | Cav32 inh | CYP2C19 activ
COc1ccc(Br)cc1CNC(=O)CCc1nc(-c2ccccc2F)no1 | 65 | 0 | 57 | - | 0
CCCCCCC(=O)Nc1ccc(C(=O)N2CCCC2)cc1 | 0 | 0 | 0 | 0 | 0
CCOc1ccc2nc(SCC(=O)N3CCCc4ccccc43)sc2c1 | 0 | 0 | 0 | -4.7 | 0
O=C(CC(C(=O)N1CCc2ccccc21)n1ccnc1)N1CCc2ccccc2C1 (stereo unspecified) | 73.2 | 0 | 0 | - | 0
CCN(CC)c1ccc(NC(=O)c2ccccc2F)cc1 | 0 | 3 | 0 | 0 | 0
O=C(CCCNS(=O)(=O)c1cccc2nsnc12)NCc1ccccc1 | 0 | 0 | 0 | 0 | 0
COc1ccc(C)c(S(=O)(=O)Nc2ccc(OCC(=O)O)cc2)c1 | 0 | 0 | 0 | 0 | 0
O=C(Nc1cccnc1)c1cccs1 | 0 | 0 | 0 | 0 | 0
CCN(CC)S(=O)(=O)c1cccc(NC(=O)Nc2cccc(C(F)(F)F)c2)c1 | 0 | 0 | 0 | -5.8 | 0
O=C(CSc1nnc(Cc2cccs2)n1C1CCCCC1)N1CCCc2ccccc21 | 0 | 0 | 0 | -7.2 | 0
Cc1sc2ncn(CC(=O)NCCN3CCOCC3)c(=O)c2c1S(=O)(=O)N1CCC(C)CC1 | 0 | 0 | 0 | 0 | 0
CCC(CC)C(=O)NCCc1cc2ccc(C)c(C)c2[nH]c1=O | 0 | 0 | 0 | - | 0
CN1CCN(C(=O)c2ccccc2-c2nc(-c3ccccc3)no2)CC1 | 0 | 0 | 71 | 0 | 0
O=c1[nH]c(SCc2n[nH]c(=S)n2-c2ccccc2)nc2ccccc12 | 73.2 | 0 | 79.8 | 0 | 0
COc1cc(CCNC(=O)c2cnn3ccccc23)cc(OC)c1OC | 0 | 0 | 0 | 0 | 0
CC(C)OC(=O)c1c(-c2ccc(C(C)C)cc2)csc1NC(=O)C1CCCO1 (stereo unspecified) | 0 | 0 | 0 | 0 | 0
COc1ccc(OC)c2sc(NC(=O)c3ccc(S(=O)(=O)N(C)C)cc3)nc12 | 0 | 0 | 0 | 0 | 0
CCC(C)c1ccccc1NC(=S)Nc1cccnc1 (stereo unspecified) | 0 | 0 | 0 | 0 | 0
Cc1ccccc1CN1C(=O)C2(OCCCO2)c2ccccc21 | 0 | 2.2 | 0 | 0 | 0
Cc1nn(Cc2c(F)c(F)c(F)c(F)c2F)c(C)c1NC(=O)c1ccc(COc2ccccc2Cl)o1 | 53 | 0 | 59 | - | 0
O=c1nc(-c2ccccc2)cn[nH]1 | 0 | 0 | 0 | 0 | 0
COc1ccccc1NC(=O)c1sc2nc(Cc3ccccc3)cc(C(F)(F)F)c2c1N | 0 | 0 | 0 | 0 | 0
NC(=O)c1ccsc1NC(=O)COc1ccccc1 | 0 | 0 | 65 | 0 | 0
COCCn1c(SCC(=O)NCc2ccc3c(c2)OCO3)nnc1-c1c[nH]c2ccccc12 | 59.1 | 0 | 69.1 | 0 | 0
CC(C)(C)n1nnnc1C(c1cccs1)N1CCN(C(=O)c2ccco2)CC1 (stereo unspecified) | 0 | 0 | 0 | 0 | 0
SMILES | CYP2C19 inh | CYP2C9 activ | CYP2C9 inh | Cav32 inh | CYP2C19 activ
Nc1sc2c(c1C(=O)NC1CCS(=O)(=O)C1)CCC2 (stereo unspecified) | 0 | 0 | 0 | 0 | 0
Cc1ccc(-c2noc(C3CCCN(S(=O)(=O)c4ccc5ccccc5c4)C3)n2)o1 (stereo unspecified) | 0 | 0 | 0 | - | 0
COc1ccc(S(=O)(=O)NNC(=O)C2Cc3c(ccc4ccccc34)O2)cc1 (stereo unspecified) | 0 | 0 | 0 | 0 | 0
CCC(CC)C(=O)NCCc1ccc(OC)c(OC)c1 | 0 | 0 | 0 | 0 | 0
COC(=O)c1ccccc1N1C(=O)C2C(C1=O)[C@H]1C=C[C@@H]2C1 (stereo partly specified) | 0 | 0 | 0 | 0 | 0
CCOC(=O)/C(=C\c1ccccc1)C(=O)c1cc(C(C)=O)c(Nc2ccccc2)s1 | 91.6 | 0 | 98.2 | 0 | 0
CCOC(=O)c1ccc(NC(=O)CSc2nnc(C3CC3)n2CC)cc1 | - | - | - | 0 | -
O=C(Nc1nnc(-c2ccccc2)s1)c1cc(S(=O)(=O)N2CCOCC2)c(Cl)cc1Cl | 0 | 0 | 0 | 0 | 0
CCOC(=O)CSc1nnc(CNc2ccc(Cl)cc2)n1-c1ccccc1 | 0 | 0 | 0 | 0 | 0
O=C(NCCCN1CCOCC1)c1cc(-c2ccccc2)on1 | 0 | 0 | 0 | 0 | 0
